Values joined by “and” are separate entries in the source; they are usually repeats but may differ in a detail not shown here. Identical values can stand only once. Out of some 5,500 compounds screened, about 2,000 (36%) were called active. Inconclusive results (about 18%) are left out. No stated cut-off is given here; in the data, active means normalized growth mostly below about 0.91 (no sharp cut-off); inconclusive means no clear call, values can overlap the other calls; inactive means mostly above about 0.92. The list shows a part of the results.
Assay: chemical genetic growth profiling, strain panel (AID 1159580);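 further: tested at 20 µM; growth read once vehicle control cultures reached saturation at 30 °C; 1 = growth at the plate median or of vehicle wells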
Conditions: growth OD
[1] = S. cerevisiae deletion strains, locus YGR078C, strain PAC10, stronger effect = lower value
[2] = S. cerevisiae deletion strains, locus YGR229C, strain SMI1, stronger effect = lower value
[3] = S. cerevisiae deletion strains, locus YJR075W, strain HOC1, stronger effect = lower value
[4] = S. cerevisiae deletion strains, locus YMR263W, strain SAP30, stronger effect = lower value
[5] = S. cerevisiae deletion strains, locus YMR307W, strain GAS1, stronger effect = lower value
[6] = S. cerevisiae deletion strains, locus YNL153C, strain GIM3, stronger effect = lower value
[7] = S. cerevisiae deletion strains, locus YNL322C, strain KRE1, stronger effect = lower value
[8] = S. cerevisiae deletion strains, locus YPL055C, strain LGE1, stronger effect = lower value
[9] = S. cerevisiae deletion strains, locus YAL013W, strain DEP1, stronger effect = lower value
[10] = S. cerevisiae deletion strains, locus YBR229C, strain ROT2, stronger effect = lower value
[11] = S. cerevisiae deletion strains, locus YDL101C, strain DUN1, stronger effect = lower value
[12] = S. cerevisiae deletion strains, locus YDR150W, strain NUM1, stronger effect = lower value
[13] = S. cerevisiae deletion strains, locus YEL061C, strain CIN8, stronger effect = lower value
[14] = S. cerevisiae deletion strains, locus YHR030C, strain SLT2, stronger effect = lower value
[15] = S. cerevisiae deletion strains, locus YHR087W, strain rtc3, stronger effect = lower value
[16] = S. cerevisiae deletion strains, locus YJR043C, strain POL32, stronger effect = lower value
[17] = S. cerevisiae deletion strains, locus YLR039C, strain RIC1, stronger effect = lower value
[18] = S. cerevisiae deletion strains, locus YLR058C, strain SHM2 (second series), stronger effect = lower value
[19] = S. cerevisiae deletion strains, locus YLR085C, strain ARP6, stronger effect = lower value
[20] = S. cerevisiae deletion strains, locus YLR262C, strain YPT6, stronger effect = lower value
[21] = S. cerevisiae deletion strains, locus YML094W, strain GIM5, stronger effect = lower value
[22] = S. cerevisiae deletion strains, locus YMR219W, strain ESC1, stronger effect = lower value
[23] = S. cerevisiae deletion strains, locus YNL298W, strain CLA4 (second series), stronger effect = lower value
[24] = S. cerevisiae deletion strains, locus YNR030W, strain Alg12, stronger effect = lower value
[25] = S. cerevisiae deletion strains, locus YPL241C, strain CIN2, stronger effect = lower value
[26] = S. cerevisiae deletion strains, locus YPR135W, strain CTF4, stronger effect = lower value
[27] = S. cerevisiae deletion strains, locus YCL061C, strain MRC1, stronger effect = lower value
[28] = S. cerevisiae deletion strains, locus YJL187C, strain SWE1, stronger effect = lower value
[29] = S. cerevisiae deletion strains, locus YKL190W, strain CNB1, stronger effect = lower value

Measured: normalized growth

c1ccc(C2CN3CCSC3=N2)cc1 (stereo not given)
inactive: S. cerevisiae deletion strains, locus YAL040C, strain CLN3, stronger effect = lower value 0.985 and 1 | S. cerevisiae deletion strains, locus YCL061C, strain MRC1 (second series), stronger effect = lower value 0.997 and 1.02 | S. cerevisiae deletion strains, locus YDR363W, strain ESC2, stronger effect = lower value 1.02 and 1.04 | S. cerevisiae deletion strains, locus YER002W, strain NOP16, stronger effect = lower value 0.991 and 1.03 | [1] 1 | [2] 1.04 | [3] 1.04 and 1.01 | [4] 1.01 | [5] 1.02 and 1 | [6] 1.02 | S. cerevisiae deletion strains, locus YNL175C, strain NOP13, stronger effect = lower value 0.984 and 1 | S. cerevisiae deletion strains, locus YNL197C, strain WHI3, stronger effect = lower value 0.977 and 1.01 | S. cerevisiae deletion strains, locus YNL224C, strain SQS1, stronger effect = lower value 0.999 and 1.01 | [7] 1.02 | S. cerevisiae deletion strains, locus YOR083W, strain WHI5 (second series), stronger effect = lower value 0.983 and 1.03 | [8] 1.05

Cc1cccc(NCN2C(=O)CCC2=O)n1
active: [17] 0.643 | [20] 0.572
inactive: [9] 0.968 | [10] 0.996 | [11] 0.956 | [12] 0.959 | [13] 0.982 | [1] 0.965 | [14] 0.821 | [15] 1.06 | [16] 0.972 | [3] 0.987 | [18] 0.97 | [19] 0.95 | [21] 0.932 | [22] 0.992 | [4] 1.01 | [5] 1.22 | [6] 0.98 | [23] 0.938 | [7] 0.983 | [24] 0.977 | [8] 1 | [25] 0.96 | [26] 0.978

O=C1CCC(=O)N1CNc1ccccc1OC(F)(F)F
inactive: [9] 0.968 | [10] 0.994 | [27] 1.01 | [11] 0.963 | S. cerevisiae deletion strains, locus YDL134C, strain PPH21, stronger effect = lower value 0.999 | [12] 1.02 | [13] 0.984 | [1] 0.996 | [2] 0.998 | [14] 1.04 | [15] 0.989 | [28] 1 | [16] 1 | [3] 0.997 | [29] 0.999 | [17] 0.991 | [18] 0.992 | [19] 1.02 | [20] 1.05 | [21] 1.02 | [22] 0.993 | [4] 1.03 | [5] 1.2 | S. cerevisiae deletion strains, locus YNL128W, strain TEP1, stronger effect = lower value 0.993 | [6] 1.01 | [23] 0.971 | [7] 0.983 | [24] 1 | [8] 1.07 | [25] 1.02 | [26] 0.92

Cc1cccc(N2C(=O)C3C4C=CC(C4)C3C2=O)n1 (stereo not given)
inactive: [9] 0.994 | [10] 0.993 | [27] 0.985 | [11] 0.989 | [12] 0.987 | [13] 0.987 | [1] 1.01 | [14] 0.999 | [15] 0.971 | [28] 0.995 | [16] 1.01 | [3] 0.989 | [29] 0.991 | [17] 0.977 | [18] 0.992 | [19] 0.987 | [20] 0.998 | [21] 0.983 | [22] 0.992 | [4] 0.987 | [6] 1 | [23] 1.01 | [7] 1.01 | [24] 1 | [8] 0.991 | [25] 1.01 | [26] 1.03 | S. cerevisiae strains, strain wild type, stronger effect = lower value 0.999

— PubChem BioAssay AID1159580 (chemical genetic matrix, 2015)
